Records with an inconclusive call do not appear. Activity calls are given as the source filed them. How the source made its calls, unless noted: active means hit-call score of the fitted dose curve at least 0.9, where 1 is the maximum; inconclusive means response in the unintended direction; inactive means score below 0.9.
Assays:
[1] = read-out: solute carrier (SLC22A6), SLC22A6 (gene 9356); test: LTEA_HepaRG_SLC22A6: Life Technologies and Expression Analysis (LTEA) Assay for solute carrier (SLC22A6) using HepaRG (AID 2283653; active means hit-call score of the fitted dose curve at least 0.9, where 1 is the maximum; inactive means score below 0.9); details: mRNA level, 48 h; actives raise or lower the signal
Outline: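 Differentiated HepaRG cells exposed 48 h in serum-free induction medium to 8 half-log concentrations, top 100 uM, in 0.5% DMSO; SLC22A6 mRNA by Fluidigm qRT-PCR normalized to ACTB, GAPDH, POLR2A, fitted bidirectionally versus DMSO.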

[2] = target: Cellular tumor antigen p53 (Homo sapiens) (UniProt P04637); test: TOX21_p53_BLA_p4_ratio: Tox21 HCT-116 p53 Agonism Beta-lactamase Assay, Ratio, Phase 4 (AID 2283601)
Cellular tumor antigen p53 (Homo sapiens), sequence (P04637 whole entry, looked up): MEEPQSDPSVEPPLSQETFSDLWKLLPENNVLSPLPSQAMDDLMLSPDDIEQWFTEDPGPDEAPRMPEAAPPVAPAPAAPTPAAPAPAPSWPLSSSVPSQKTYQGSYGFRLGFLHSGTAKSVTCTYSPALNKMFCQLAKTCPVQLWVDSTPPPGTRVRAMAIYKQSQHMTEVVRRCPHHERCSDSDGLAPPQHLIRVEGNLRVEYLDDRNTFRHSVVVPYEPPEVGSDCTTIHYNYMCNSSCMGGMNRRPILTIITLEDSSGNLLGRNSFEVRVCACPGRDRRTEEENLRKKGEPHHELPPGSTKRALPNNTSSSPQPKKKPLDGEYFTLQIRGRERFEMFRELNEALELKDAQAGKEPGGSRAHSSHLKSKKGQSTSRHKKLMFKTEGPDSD
Outline: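 HCT-116 p53 beta-lactamase reporter cells (4000/well) preincubated 5 h, then compound (217-fold dilution of DMSO stock) for 16 h at 37C. CCF4-AM substrate added 2 h at room temperature; 460/530 nm emission ratio fitted upward versus DMSO.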

[3] = Tanguay_ZF_120hpf_MORT_legacy: (Legacy) Oregon State University Tanguay Lab 120 Hour Post-fertilization zebrafish Assay for Mortality (AID 2283633)
Outline: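 Dechorionated Tropical 5D wild-type zebrafish embryos, one per well from 6 hpf, static exposure in 0.64% DMSO at 28C until 120 hpf. Mortality scored as binary by brightfield microscopy at 24 and 120 hpf.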

[4] = Tanguay_ZF_120hpf_YSE_legacy: (Legacy) Oregon State University Tanguay Lab 120 Hour Post-fertilization zebrafish Assay for Yolk Sac Edema (AID 2283634)
Outline: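 Dechorionated Tropical 5D wild-type zebrafish embryos were exposed statically, one per well, from 6 to 120 hpf at 28C in 0.64% DMSO. Yolk sac edema was scored present/absent by brightfield at 120 hpf, and dead embryos were excluded.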

[5] = Tanguay_ZF_120hpf_EYE_legacy: (Legacy) Oregon State University Tanguay Lab 120 Hour Post-fertilization zebrafish Assay for Eye Malformation (AID 2283636);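 further: binary presence or absence of eye malformation scored by brightfield in 120 hpf larvae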
Outline: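 5D wild-type embryos, pronase-dechorionated at 4 hpf; static exposure 6–120 hpf, 28C, dark; DMSO 0.64% final; 5uM trimethyltin chloride positive control. Binary eye-defect scoring at 120 hpf; dead embryos not scored.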

[6] = Tanguay_ZF_120hpf_SNOU_legacy: (Legacy) Oregon State University Tanguay Lab 120 Hour Post-fertilization zebrafish Assay for Snout Malformation (AID 2283637)
Outline: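 Binary brightfield scoring of snout malformation at 120 hpf. Dechorionated 5D wild-type embryos, one per well, static exposure from 6 hpf at 28C, sealed and dark; final DMSO 0.64% (vol/vol), DMSO as baseline; 5uM trimethyltin chloride positive control.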

[7] = Tanguay_ZF_120hpf_OTIC_legacy: (Legacy) Oregon State University Tanguay Lab 120 Hour Post-fertilization zebrafish Assay for Otic Vesicle Malformation (AID 2283639)
Outline: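 Binary scoring of otic vesicle defects at 120 hpf in zebrafish (Tropical 5D) held under static exposure at 28C, sealed and shaded, with final DMSO 0.64%. Embryos dying by 24 or 120 hpf excluded; fitted positively against DMSO.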

[8] = Tanguay_ZF_120hpf_PE_legacy: (Legacy) Oregon State University Tanguay Lab 120 Hour Post-fertilization zebrafish Assay for Pericardial Edema (AID 2283640)
Outline: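 Tropical 5D wild-type zebrafish embryos were statically exposed until 120 hpf at 28C, with 0.64% DMSO final. Pericardial edema was scored by brightfield as present or absent; endpoints were not scored in dead embryos.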

[9] = Tanguay_ZF_120hpf_BRAI_legacy: (Legacy) Oregon State University Tanguay Lab 120 Hour Post-fertilization zebrafish Assay for Brain Malformation (AID 2283641)
Outline: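 Tropical 5D wild-type zebrafish embryos exposed statically until 120 hpf at 28C, 0.64% DMSO final, sealed and dark. Brain malformation scored present/absent by brightfield at 120 hpf; dead embryos excluded. Trimethyltin chloride 5uM positive control.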

[10] = Tanguay_ZF_120hpf_SOMI_legacy: (Legacy) Oregon State University Tanguay Lab 120 Hour Post-fertilization zebrafish Assay for Somite Malformation (AID 2283647)
Outline: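 Dechorionated Tropical 5D wild-type zebrafish embryos, one per well from 6 hpf, statically exposed at 28C to 120 hpf in 0.64% DMSO; somite malformation scored present/absent by brightfield; trimethyltin 5 uM positive control; dead embryos not scored.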

[11] = Tanguay_ZF_120hpf_PIG_legacy: (Legacy) Oregon State University Tanguay Lab 120 Hour Post-fertilization zebrafish Assay for Pigmentation Malformation (AID 2283650)
Outline: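 Brightfield scoring of pigmentation malformation at 120 hpf, recorded as binary present/absent per larva. Exposure: dechorionated 5D wild-type embryos, one per well, static from 6 hpf at 28C, final DMSO 0.64% (vol/vol). Dead embryos not scored.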

[12] = Tanguay_ZF_120hpf_CIRC_legacy: (Legacy) Oregon State University Tanguay Lab 120 Hour Post-fertilization zebrafish Assay for Circulatory Malformation (AID 2283651)
Outline: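 Binary circulatory malformation call at 120 hpf by brightfield imaging of zebrafish larvae; chorion removed at 4 hpf, static exposure from 6 hpf in sealed dark plates at 28C, final DMSO 0.64%; non-mortality endpoints skipped if embryo died.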

[13] = Tanguay_ZF_120hpf_AXIS_legacy: (Legacy) Oregon State University Tanguay Lab 120 Hour Post-fertilization zebrafish Assay for Body Axis Malformation (AID 2283635)
Outline: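 Dechorionated wild-type Tropical 5D zebrafish embryos, one per well, statically exposed from 6 hpf to 120 hpf at 28C in 0.64% DMSO final. Body axis malformation scored present/absent by brightfield microscopy at 120 hpf; dead embryos excluded.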

[14] = Tanguay_ZF_120hpf_JAW_legacy: (Legacy) Oregon State University Tanguay Lab 120 Hour Post-fertilization zebrafish Assay for Jaw Malformation (AID 2283638)
Outline: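 Dechorionated Tropical 5D wild-type zebrafish embryos, one per well, exposed statically from 6 hpf to 120 hpf at 28C in 0.64% DMSO. Jaw malformation was scored by brightfield microscopy as present or absent. It was not scored in dead embryos.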

[15] = Tanguay_ZF_120hpf_PFIN_legacy: (Legacy) Oregon State University Tanguay Lab 120 Hour Post-fertilization zebrafish Assay for Pectoral Fin Malformation (AID 2283648);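 further: each larva judged yes or no for fin defect by brightfield with dead larvae skipped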
Outline: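 Binary pectoral fin malformation call at 120 hpf by brightfield microscopy; 5D wild-type zebrafish, chorion removed at 4 hpf, one embryo per well from 6 hpf, static exposure at 28C; DMSO (0.64% final) as baseline.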

[16] = target: Cellular tumor antigen p53 (Homo sapiens) (UniProt P04637); test: TOX21_p53_BLA_p3_ratio: Tox21 HCT-116 p53 Agonism Beta-lactamase Assay, Ratio, Phase 3 (AID 2283596)
Outline: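 Cells were seeded at 4000/well, rested 5 h at 37C, then dosed with DMSO compound solutions (217-fold dilution) for 16 h. CCF4-AM substrate was loaded for 2 h at room temperature, and the 460/530 nm emission ratio was fitted for gain of signal versus DMSO.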

[17] = TOX21_p53_BLA_p4_viability: Viability Assessment in the Tox21 HCT-116 p53 Agonism Beta-lactamase Assay, Phase 4 (AID 2283597);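 further: hits lower the luminescence signal meaning cytotoxicity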
Outline: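 4000 HCT116 cells per well; 5 h attachment; compounds from DMSO, 217-fold dilution; 16 h at 37C. Then CCF4-AM, 2 h RT, followed by CellTiter-Glo, 30 min RT, luminescence. Decrease = cytotoxicity.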

[18] = target: Cellular tumor antigen p53 (Homo sapiens) (UniProt P04637); test: TOX21_p53_BLA_p5_ratio: Tox21 HCT-116 p53 Agonism Beta-lactamase Assay, Ratio, Phase 5 (AID 2283599)
Outline: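 HCT-116 p53-bla cells (4000/well) plated 5 h, dosed with compound (217-fold DMSO dilution) for 16 h at 37 C; CCF4-AM substrate 2 h at room temperature. Activity is the 460/530 nm emission ratio (405 nm excitation), fitted in gain-of-signal direction versus DMSO.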

[19] = TOX21_p53_BLA_p5_viability: Viability Assessment in the Tox21 HCT-116 p53 Agonism Beta-lactamase Assay, Phase 5 (AID 2283600)
Outline: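 Decreased CellTiter-Glo luminescence denotes lost viability. Exposure: 16 h at 37C, 5% CO2, with compounds from DMSO stocks diluted 217-fold in wells of 4000 cells.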

[20] = Tanguay_ZF_120hpf_CFIN_legacy: (Legacy) Oregon State University Tanguay Lab 120 Hour Post-fertilization zebrafish Assay for Caudal Fin Malformation (AID 2283649)
Outline: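 Dechorionated Tropical 5D wild-type embryos, one per well from 6 hpf, static exposure to 120 hpf at 28C in 0.64% DMSO. Caudal fin malformation scored by brightfield as present/absent; not scored in dead embryos.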

Measured: outcome

COS(=O)(=O)OC
inactive: [1]

Clc1ccc(Cl)cc1
inactive: [1]

CCOP(=S)(OCC)SCSC(C)(C)C
inactive: [2] | [3] | [4] | [5] | [6] | [7] | [8] | [9] | [10] | [11] | [12]

Cc1ccccc1CO[C@@H]1C[C@@]2(C(C)C)CC[C@]1(C)O2
inactive: [4] | [13] | [5] | [6] | [14] | [7] | [8] | [10] | [15] | [11] | [12]

Cc1ccccc1[N+](=O)[O-]
inactive: [16] | [17] | [18] | [19] | [2] | [4] | [13] | [5] | [6] | [14] | [7] | [8] | [10] | [20] | [11] | [12]

N#Cc1ccc(N(CC(N)=O)CC(F)(F)F)cc1C(F)(F)F
inactive: [17] | [18] | [19] | [3] | [4] | [13] | [5] | [6] | [14] | [7] | [8] | [11]

O=S(=O)(O)C(F)(F)C(F)(F)C(F)(F)C(F)(F)C(F)(F)C(F)(F)F
inactive: [16] | [17] | [18] | [3] | [4] | [13] | [5] | [6] | [14] | [7] | [10] | [11] | [12]

Oc1ccc(Cl)cc1Cl
inactive: [16] | [17] | [18] | [19] | [2] | [3] | [13] | [5] | [6] | [14] | [7] | [8] | [10] | [11]

Nn1cnnc1
inactive: [16] | [17] | [2] | [3] | [4] | [13] | [5] | [6] | [14] | [7] | [8] | [9] | [10] | [15] | [12]

CCCCCCCCCc1ccc(O)cc1
inactive: [17] | [18] | [19] | [2] | [3] | [4] | [5] | [6] | [14] | [7] | [8] | [10] | [11] | [1]

Source: PubChem BioAssay (EPA / NIEHS)
